# “And” between values parts separate entries of the source, which are not always exact repeats. Equal entries are not always repeated. The source made the active and inactive calls. The rule behind the calls is not given here.
# Target: Dual specificity protein kinase CLK1 (Homo sapiens) (UniProt P49759)
# Assay: ligand-induced CLK1 melting temperature shift – biophysical, recombinant human kinase, DSF (AID 382)
# Conditions: Recombinant CLK1, thermal shift (DSF), at 10 µM, protein 2 µM, buffer 10 mM HEPES, NaCl 150 mM, stronger effect = higher value
# Chain of Dual specificity protein kinase CLK1 (Homo sapiens) (P49759 whole entry, looked up): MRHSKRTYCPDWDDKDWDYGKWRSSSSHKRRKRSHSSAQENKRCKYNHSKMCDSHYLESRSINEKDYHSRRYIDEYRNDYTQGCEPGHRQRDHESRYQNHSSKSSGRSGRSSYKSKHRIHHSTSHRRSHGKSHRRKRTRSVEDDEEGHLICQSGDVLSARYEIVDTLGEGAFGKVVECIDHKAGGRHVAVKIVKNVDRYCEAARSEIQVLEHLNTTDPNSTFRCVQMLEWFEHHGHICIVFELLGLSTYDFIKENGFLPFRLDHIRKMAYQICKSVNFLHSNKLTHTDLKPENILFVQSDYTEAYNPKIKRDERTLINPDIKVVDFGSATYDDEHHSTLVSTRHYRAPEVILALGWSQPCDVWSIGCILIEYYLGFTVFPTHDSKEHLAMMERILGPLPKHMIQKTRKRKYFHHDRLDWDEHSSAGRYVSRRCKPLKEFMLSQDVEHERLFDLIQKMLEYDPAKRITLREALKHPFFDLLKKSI
row,SMILES,Tm shift
1,CN(C)CCCn1cc(C2=C(c3c[nH]c4ccccc34)C(=O)NC2=O)c2ccccc21,6.98 Celsius (active)
2,O=C1C(=O)C(c2cccc(O)c2)Oc2ccccc21 (stereo not drawn),3.88 Celsius (active)
3,NCCCn1cc(C2=C(c3c[nH]c4ccccc34)C(=O)NC2=O)c2ccccc21,8.48 Celsius (active)
4,CC1N=C2SC=CN2C(=O)C1CCN1CCC(=C(c2ccccc2)c2ccc(F)cc2)CC1 (stereo not drawn),6.74 Celsius (active)
5,O=c1cc(-c2ccccc2)oc2cc(O)c(O)c(O)c12,4.05 Celsius (active)
6,O=C1NC(=O)C(c2c[nH]c3ccccc23)=C1c1c[nH]c2ccccc12,4.13 Celsius (active)
7,O=C1c2ccccc2-c2n[nH]c3cccc1c23,4.9 Celsius (active)
8,CC(C)n1cnc2c(Nc3cccc(Cl)c3)nc(NCCO)nc21,5.26 Celsius (active)
9,O=C1C(=O)C(c2cc(O)c(O)c(O)c2)Oc2cc(O)cc(O)c21 (stereo not drawn),6.4 Celsius (active)
10,O=c1c(O)c(-c2ccc(O)c(O)c2)oc2cc(O)cc(O)c12,8.34 Celsius (active) and 6.74 Celsius (active)
11,O=Nc1c(-c2c(O)[nH]c3ccc(S(O)(O)O)cc23)[nH]c2ccccc12,3.64 Celsius (active)
12,COC(=O)c1cnc2oc3ccc(O)cc3c2c1-c1ccccc1,6.11 Celsius (active)
13,Cc1c(O)cc(O)c2c1OC(c1ccc(O)c(O)c1)C(=O)C2=O (stereo not drawn),4.98 Celsius (active)

# Same assay, conditions: Recombinant CLK1, thermal shift (DSF), at 10 µM, protein 2 µM, buffer 10 mM HEPES, NaCl 150 mM, with 50 mM Arg/Glu, stronger effect = higher value
row,SMILES,Tm shift
1,Clc1cccc(-c2cnc3ccc(NC4CCOCC4)nn23)c1,6.06 Celsius (active)
2,FC(F)(F)Oc1cccc(-c2cnc3ccc(NC4CCOCC4)nn23)c1,5.17 Celsius (active)
3,CC(=O)c1cccc(-c2cnc3ccc(NCC4CC4)nn23)c1,5.75 Celsius (active)

# Same assay, conditions: Recombinant CLK1, thermal shift (DSF), at 10 µM, protein 2 µM, buffer 10 mM HEPES, pH 7.5, NaCl 150 mM, with 50 µM L-Arg/L-Glu (1:1), stronger effect = higher value
row,SMILES,Tm shift
1,CC(C)[C@@H](CO)Nc1ccc2ncc(-c3cccc(O)c3)n2n1,4.2 Celsius (active)
2,O=C1NCc2c1c1c3ccccc3[nH]c1c1[nH]c3ccccc3c21,3.1 Celsius (active)
3,COc1cncc(-c2cnc3ccc(NC4CCOCC4)nn23)c1,3.2 Celsius (active)
4,CCC(CO)Nc1ccc2ncc(-c3cccc(CO)c3)n2n1 (stereo not drawn),5.3 Celsius (active)
5,NS(=O)(=O)c1ccc(Nc2nc(OCC3CCCCC3)c3[nH]cnc3n2)cc1,3.9 Celsius (active)
6,CCC(CO)Nc1ccc2ncc(-c3cccc(OC(F)(F)F)c3)n2n1 (stereo not drawn),5.3 Celsius (active)
7,NC1=N/C(=C2\CCNC(=O)c3[nH]ccc32)C(=O)N1,6 Celsius (active)
8,OCC(O)CCO/N=C1/C(c2c(O)[nH]c3ccccc23)=Nc2ccccc21 (stereo not drawn),7.7 Celsius (active)
9,CCCCc1c(-c2ccc(O)cc2)[nH]c2nccnc12,3.5 Celsius (active)
10,Nc1ccc(-c2cnn3ccc(Nc4cccc(Cl)c4)nc23)cc1,5.8 Celsius (active)
11,O=c1[nH]c(O)c2c1c1c3ccccc3nc1n1cncc21,4.5 Celsius (active)
12,Fc1ccc(-c2cnc3ccc(NC4CCOCC4)nn23)cc1,5.3 Celsius (active)

# Same assay, conditions: Recombinant CLK1, thermal shift (DSF), at 10 µM, protein 2 µM, buffer 10 mM HEPES, pH 7.5, NaCl 150 mM, with 50 mM Arg/Glu, stronger effect = higher value
row,SMILES,Tm shift
1,CN(C)CCCn1cc(C2=C(c3c[nH]c4ccccc34)C(=O)NC2=O)c2ccccc21,4.4 Celsius (active)
2,Nc1ncnc2c1c(I)cn2[C@@H]1O[C@H](CO)C(O)C1O (stereo partly drawn),5.2 Celsius (active)
3,CC(O)(O)C1(O)C[C@@H]2O[C@@]1(C)n1c3ccccc3c3c4c(c5c6ccccc6n2c5c31)C(=O)NC4 (stereo partly drawn),5.1 Celsius (active)
4,Cn1cc(/C=C2\C(=O)Nc3ccc(S(N)(=O)=O)cc32)c2ccccc21,3.6 Celsius (active)
5,CC(C)n1cnc2c(Nc3cccc(Cl)c3)nc(NCCO)nc21,4.6 Celsius (active)
6,NC1=N/C(=C2/CCNC(=O)c3[nH]c(Br)cc32)C(=O)N1,4.4 Celsius (active)

# Same assay, conditions: Recombinant CLK1, thermal shift (DSF), measured here: replicate experiment 2, at 10 µM, run 2, protein 2 µM, buffer 10 mM HEPES, NaCl 150 mM, stronger effect = higher value
row,SMILES,Tm shift [Celsius]
1,CC1N=C2SC=CN2C(=O)C1CCN1CCC(=C(c2ccccc2)c2ccc(F)cc2)CC1 (stereo not drawn),3.6
2,O=C1c2ccccc2-c2n[nH]c3cccc1c23,3.2
3,O=c1c(O)c(-c2ccc(O)c(O)c2)oc2cc(O)cc(O)c12,6
4,COC(=O)c1cnc2oc3ccc(O)cc3c2c1-c1ccccc1,3.9
